Values joined by “and” are separate entries in the source; they are usually repeats but may differ in a detail not shown here. Equal values may be shown once. Where a structure was tested more than once in an assay, its records may differ in their call. Active and inactive are the calls of the source. The calls were made as follows: active = hit-call score of the fitted dose curve at least 0.9, where 1 is the maximum; inactive = score below 0.9.
These compounds were tested on Interleukin 17F (IL17F), IL17F (gene 112744) (assay: BSK_BT_xIL17F: BioMAP Diversity Plus: BT Assay for Interleukin 17F (IL17F) Biomarker Activity (AID 2284243)). Conditions: primary human B cells with PBMC.
Method: BSK_BT is a cell-based, multiplexed-readout assay that uses B cell and peripheral blood mononuclear cells, a human vascular primary cell co-culture, with measurements taken at 24 hours after chemical dosing in a microplate: 96-well plate.BSK_BT_xIL17F is an assay component measured in the BSK_BT assay. It measures secreted IL-17F related to regulation of gene expression using LumineX xMAP technology.Data from the assay component BSK_BT_xIL17F was analyzed at the endpoint, BSK_BT_xIL17F, in the positive analysis fitting direction relative to DMSO as the negative control and baseline of activity. Using a type of cytokine quantitation reporter, gain or loss-of-signal activity can be used to understand protein changes. To generalize the intended target to other relatable targets, this assay endpoint is annotated to the 'cytokine' intended target family, where the subfamily is 'interleukins'.
The levels of cell surface (or secreted, indicated by the prefix "s") biomarker endpoints were measured by ELISA. Overt cytotoxicity to cells in confluent adherent cultures (all systems other than the BT system) was assessed by measuring total protein levels using sulforhodamine B (SRB) staining in parallel cultures at the time of biomarker measurements, indicated as SRB endpoints. For proliferation assays for adherent cell types, individual cell types are cultured at sub-confluence and relative cell numbers quantified by SRB staining at time points optimized for each system (48 h: 3C and CASM3C systems; 72 h: BT and HDF3CGF systems; 96 h: SAg system). SRB was performed by staining cells with 0.1% SRB after fixation with 10% TCA and reading wells at 560 nm.Viability and proliferation of PBMC (T cells) was quantified by Alamar Blue reduction for the SAg and BT systems. For PBMC viability (referred to as PBMC Cytotoxicity within the assay endpoint names), cells were plated (75,000/well in a 96-well plate) and then chemical samples added for 1 h before addition of activators, SEB and TSST-1 (20 ng/mL final concentration each). Cells were incubated for 90 h. Then, Alamar Blue (20 uL/well) (Invitrogen, Cat DAL1100) was added for 6 h, and the plates were read with a fluorescence microplate reader at 546/580 nm (excitation/emission). For PBMC proliferation, cells were plated and activated as above but incubated for only 16 h prior to addition of Alamar Blue. Plates were read after 6 h.

Compound | AC50 | outcome
O=C(O)C(F)(F)OC(F)(F)C(F)(F)OC(F)(F)C(F)(F)OC(F)(F)C(F)(F)C(F)(F)C(F)(F)F | 49.6 µM (active) and 47 µM (active) | –
O=C1c2ccc(O)c(O)c2C(=O)c2c(O)ccc(O)c21 | – | inactive
OCCN1CN(CCO)CN(CCO)C1 | 20 µM (active) | –
COc1cccc(O)c1 | – | inactive
C=CC(=C)CC/C=C(\C)CCC=C(C)C | – | inactive
OCC(F)(F)C(F)(F)C(F)(F)C(F)(F)C(F)(F)C(F)(F)C(F)(F)C(F)(F)C(F)(F)C(F)(F)C(F)(F)F | 13.9 nM (active) and 23.8 nM (active) | –
COC1=CC(=O)C[C@@H](C)[C@]12Oc1c(Cl)c(OC)cc(OC)c1C2=O | – | inactive
O=P(O)(O)CCC(F)(F)C(F)(F)C(F)(F)C(F)(F)C(F)(F)C(F)(F)F | – | inactive
C[C@]12CC[C@@H]3c4ccc(O)cc4CC[C@H]3[C@@H]1C[C@@H](O)[C@@H]2O | – | inactive
O=C(NCc1ncc(C(F)(F)F)cc1Cl)c1c(Cl)cccc1Cl | 21 µM (active) | –
O=C(NO)c1ccccc1 | 19.2 µM (active) | –
CC(C)(C)c1ccc(O)c(O)c1 | 26 µM (active) | –
CN(C)c1ccc(C(=C2C=CC(=[N+](C)C)C=C2)c2ccccc2)cc1 | 0.49 µM (active) | –
CC[N+](CC)(CC)Cc1ccccc1 | – | inactive
O=S(=O)(O)C(F)(F)C(F)(F)C(F)(F)C(F)(F)C(F)(F)C(F)(F)C(F)(F)C(F)(F)C(F)(F)C(F)(F)F | – | inactive
CCCCCc1ccc(O)cc1 | – | inactive
Cc1ccc(C(=O)c2ccccc2)cc1 | – | inactive
COCN(COC)c1nc(N(COC)COC)nc(N(COC)COC)n1 | – | inactive
CCCCCCCCCCCCCCCCCC[N+](C)(C)Cc1ccccc1 | 2.42 µM (active) | –

Compound | AC50 | outcome
CN(CCO)S(=O)(=O)C(F)(F)C(F)(F)C(F)(F)C(F)(F)C(F)(F)C(F)(F)C(F)(F)C(F)(F)F | 1.93 µM (active) | inactive
O=C(O)CCC(F)(F)C(F)(F)C(F)(F)C(F)(F)C(F)(F)F | – | inactive
O=P(O)(O)CCC(F)(F)C(F)(F)C(F)(F)C(F)(F)C(F)(F)C(F)(F)C(F)(F)C(F)(F)F | – | inactive
O=C1OC2(c3ccccc31)c1cc(I)c(O)c(I)c1Oc1c2cc(I)c(O)c1I | – | inactive
O=C(O)CCC(F)(F)C(F)(F)C(F)(F)C(F)(F)C(F)(F)C(F)(F)F | – | inactive
Cc1cccc2c1ccc1ccccc12 | 20 µM (active) | –
NC(=NCCCCCCN=C(N)/N=C(\N)Nc1ccc(Cl)cc1)/N=C(\N)Nc1ccc(Cl)cc1 | 5.34 µM (active) | –
Cc1ccc(N=Nc2c(O)ccc3ccccc23)c(C)c1 | – | inactive
C=COC(=O)C(C)(C)CCCCCC | – | inactive
C=CC(C)(CCC=C(C)C)OC(C)=O (centres undefined) | – | inactive
CCCCC(CC)C(=O)OCCOCCOCCOCCOC(=O)C(CC)CCCC (centres undefined) | – | inactive
COc1cc(OC)nc(NC(=O)NS(=O)(=O)Nc2ccccc2C(=O)N(C)C)n1 | – | inactive
CN(Cc1cnc2nc(N)nc(N)c2n1)c1ccc(C(=O)N[C@@H](CCC(=O)O)C(=O)O)cc1 | – | inactive
C=CC(=O)OCCC(F)(F)C(F)(F)C(F)(F)C(F)(F)C(F)(F)C(F)(F)C(F)(F)C(F)(F)F | – | inactive
CCOC(=O)CN[C@@H](C(=O)N1CC[C@H]1C(=O)NCc1ccc(/C(N)=N/O)cc1)C1CCCCC1 | – | inactive
Oc1cc2ccccc2cc1O | – | inactive
O=C(CC(=O)C(F)(F)C(F)(F)C(F)(F)F)c1cccs1 | 23.2 µM (active) and 25.1 µM (active) | –
Clc1ccc(Nc2nnc(Cc3ccncc3)c3ccccc23)cc1 | – | inactive
CC1=NN(c2ccccc2)C(=O)C1 | – | inactive

Source: PubChem BioAssay (EPA / NIEHS)
